Mcl1 Noxa PPI: Mcl-1/Noxa binding inhibitors, primary screen, biochemical, TR-FRET, 1536-well | inhibition, % at 21.7 µM | Induced myeloid leukemia cell differentiation protein Mcl-1 (Homo sapiens), Q07820 | TR-FRET Mcl-1/Noxa peptide binding, 2 h | 220,000 tested, 1.5% active;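 active means compounds that cut the protein-peptide binding signal by more than 50% relative to plate controls in a single-dose test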;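 further: His-tagged Mcl-1 with rhodamine Noxa BH3 peptide and terbium anti-His antibody; 0% = Mcl-1 plus Noxa peptide wells and 100% = peptide-only wells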
Target sequence (Q07820 whole entry, looked up): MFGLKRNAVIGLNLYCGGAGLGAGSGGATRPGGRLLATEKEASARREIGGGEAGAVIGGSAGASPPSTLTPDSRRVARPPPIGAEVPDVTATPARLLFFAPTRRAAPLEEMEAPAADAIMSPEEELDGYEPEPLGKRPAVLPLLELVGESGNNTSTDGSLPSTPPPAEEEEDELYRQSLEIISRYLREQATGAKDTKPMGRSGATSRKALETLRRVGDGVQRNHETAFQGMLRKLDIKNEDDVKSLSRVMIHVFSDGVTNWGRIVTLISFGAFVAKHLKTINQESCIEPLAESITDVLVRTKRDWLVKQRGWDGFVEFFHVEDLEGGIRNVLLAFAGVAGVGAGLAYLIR
GLD-1 TGE inh: GLD-1/TGE RNA complex disruptors, primary screen, biochemical, fluorescence polarization | inhibition, % at 5.96 µM | 320,000 tested, 0.44% active | purified GLD-1 + fluorescein TGE RNA | AID 2280, 2010 | Female germline-specific tumor suppressor gld-1 (Caenorhabditis elegans), Q17339;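 active means percent inhibition above a per-plate cutoff, the plate mean of test compounds plus 3 SD, cut at about 30% in these data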;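 further: 0% = DMSO wells with GLD-1 and probe and 100% = wells lacking GLD-1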
Bcl-xL primary: inhibitors of human Bcl-xL, primary screen, biochemical, fluorescence polarization, HTS; inhibition, % at 10.9 µM; 320,000 tested, 0.7% active; GST-Bcl-xL / FITC-Bim BH3 peptide fluorescence polarization; AID 2129, 2009;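 active means inhibition above the mean of all tested compounds plus 3 SD, cutoff set per campaign, cut at about 30% in these data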;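 further: 0% = DMSO wells and 100% = unlabeled Bim-BH3 peptide competitor; inhibitors lower millipolarization by displacing the labeled peptide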
Target sequence (Q07817 whole entry, looked up): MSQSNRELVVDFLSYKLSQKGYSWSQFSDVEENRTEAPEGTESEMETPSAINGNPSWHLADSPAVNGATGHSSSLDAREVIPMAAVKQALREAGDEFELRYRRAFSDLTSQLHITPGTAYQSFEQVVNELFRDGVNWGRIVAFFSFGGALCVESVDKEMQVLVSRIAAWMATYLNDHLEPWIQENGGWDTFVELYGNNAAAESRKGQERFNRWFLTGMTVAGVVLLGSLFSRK
Bim-Mcl-1: inhibitors of Bim peptide binding to Mcl-1, primary screen, biochemical, bead-based flow cytometry, multiplex. Induced myeloid leukemia cell differentiation protein Mcl-1 (Homo sapiens), Q07820. Bim peptide-Mcl-1 binding. inhibition, % at 10 µM. 190,000 tested, 0.1% active. AID 1009, 2008; in the data active means inhibition above about 40%;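 further: 0% = no compound tracer wells and 100% = peptide blocker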
MCL1 BIM primary: inhibitors of MCL1 binding to BIM-BH3, primary screen, biochemical, fluorescence polarization; GST-MCL1 / FITC-Bim-BH3 fluorescence polarization; inhibition, % at 10.9 µM; 320,000 tested, 0.68% active; AID 2057, 2009;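 active means inhibition above the mean inhibition of all tested compounds plus 3 SD, set per campaign, cut at about 40% in these data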;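 further: 0% = DMSO wells and 100% = unlabeled Bim-BH3 peptide control; higher means more loss of mP so more displacement of Bim peptide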
Mcl1 Bid PPI: Mcl-1/Bid binding inhibitors, primary screen, biochemical, TR-FRET, 1536-well; Induced myeloid leukemia cell differentiation protein Mcl-1 (Homo sapiens), Q07820; TR-FRET Mcl-1/Bid-Dy647 peptide binding; inhibition, % at 21.7 µM; 220,000 tested, 0.97% active; AID 1021, 2008;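 active means compounds that cut the binding signal by more than half at the single screening dose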;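 further: His-tagged Mcl-1 with europium anti-His antibody binding Bid BH3 peptide; 0% = Mcl-1 plus peptide wells and 100% = peptide-only wells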
* = called active by the depositor. This is a sample that favours compounds with a hit; in the whole collection about 2.3% have one here.

Results for CCN(CC)CC(=O)Nc1cc(N(C)C)nc2ccccc12 ?
Mcl1 Noxa PPI: 48.4; GLD-1 TGE inh: -1.2; Bcl-xL primary: 4.1; MCL1 BIM primary: -1.8; Mcl1 Bid PPI: 37.1

Results for N#CCC(=O)N/N=C/c1cc([N+](=O)[O-])ccc1N1CCOCC1 ?
Mcl1 Noxa PPI: 37.7; GLD-1 TGE inh: 10.2; Bcl-xL primary: 6.0; Bim-Mcl-1: -1.0; MCL1 BIM primary: 1.0; Mcl1 Bid PPI: -25.2

How did CCC(=O)N1CCCc2cc(S(=O)(=O)N3CCN(c4ccccc4F)CC3)ccc21 do in these assays?
Mcl1 Noxa PPI: 65.2*; GLD-1 TGE inh: -4.2; Bcl-xL primary: -3.1; Bim-Mcl-1: 1.0; MCL1 BIM primary: 1.2; Mcl1 Bid PPI: 6.4

What do the screens show for `COc1ccc(NC(=O)c2cc(C)nc3ccccc23)cc1S(=O)(=O)N1CCOCC1`?
GLD-1 TGE inh: 4.1

How did COc1cccc(N/C=C/C(=O)c2ccc(Br)cc2)c1 do in these assays?
GLD-1 TGE inh: 0.3; Bcl-xL primary: 0.2; MCL1 BIM primary: -5.1

How did O=C(NC1CCCCCCC1)c1ccc2c(c1)OCO2 do in these assays?
Mcl1 Noxa PPI: -10.3; GLD-1 TGE inh: -1.7; Bcl-xL primary: 5.2; Bim-Mcl-1: 1.0; MCL1 BIM primary: 5.8; Mcl1 Bid PPI: -19.5

How did OCCN1CCN(C(c2cccs2)c2ccc3cccnc3c2O)CC1 (stereo not drawn) do in these assays?
Mcl1 Noxa PPI: 95.1*; Bim-Mcl-1: 4.0; Mcl1 Bid PPI: 82.3*

What do the screens show for `NC(=O)c1sc2nc(-c3ccccc3)ccc2c1N`?
GLD-1 TGE inh: -5.8; Bcl-xL primary: -3.8; MCL1 BIM primary: 7.5

How did CCOC(=O)c1c(C)oc2c1c(C(c1ccncc1)N1CCOCC1)c(O)c1ccccc12 (stereo not drawn) do in these assays?
Mcl1 Noxa PPI: 98.1*; GLD-1 TGE inh: -1.9; Bcl-xL primary: 23.3; Bim-Mcl-1: -1.0; MCL1 BIM primary: 13.3; Mcl1 Bid PPI: 82.2*

What do the screens show for `O=C(O)c1ccc(N/N=C/c2ccc(OC(=O)c3cccc(Cl)c3)cc2)cc1`?
Mcl1 Noxa PPI: 91.6*; GLD-1 TGE inh: 9.5; Bcl-xL primary: -0.7; MCL1 BIM primary: -0.5; Mcl1 Bid PPI: 45.8

Results for Cc1ccc(NC(=O)CN2C(=O)N/C(=C/c3ccco3)C2=O)cc1 ?
Mcl1 Noxa PPI: 61.3*; GLD-1 TGE inh: 4.6; Bcl-xL primary: 6.8; Bim-Mcl-1: 1.0; MCL1 BIM primary: 24.6; Mcl1 Bid PPI: -23.0

What do the screens show for `C=CCn1cc(C(=O)NCc2ccco2)c(=O)c2cc(S(=O)(=O)N3CCCCCC3)ccc21`?
Mcl1 Noxa PPI: 1.2; GLD-1 TGE inh: 6.5; Bcl-xL primary: 2.4; Bim-Mcl-1: -1.0; MCL1 BIM primary: 2.3; Mcl1 Bid PPI: 91.4*

How did Cc1cc(C)c(S(=O)(=O)/N=C2\C=CC(=O)C(Cl)=C2)c(C)c1 do in these assays?
Mcl1 Noxa PPI: 95.5*; GLD-1 TGE inh: -0.4; Bcl-xL primary: 15.8; Bim-Mcl-1: 1.0; MCL1 BIM primary: 32.1; Mcl1 Bid PPI: 46.7

What do the screens show for `CCOC(=O)c1c(-c2ccc(C)cc2)csc1NC(=O)/C(C#N)=C/c1ccc(O)c(OC)c1`?
Mcl1 Noxa PPI: 89.9*; Bim-Mcl-1: -6.0; Mcl1 Bid PPI: 27.9

What do the screens show for `Cc1ccc2ncnc(Oc3ncccc3NC(=O)C(C)(C)C)c2c1`?
Mcl1 Noxa PPI: -8.8; GLD-1 TGE inh: 0.2; Bcl-xL primary: 1.8; MCL1 BIM primary: -0.1; Mcl1 Bid PPI: -12.6

What do the screens show for `CCc1cc(=O)oc2c(CNCc3c(F)cccc3Cl)c(O)ccc12`?
GLD-1 TGE inh: -2.4; Bcl-xL primary: -2.1; MCL1 BIM primary: -1.2

What do the screens show for `O=C(NCCC1=CCCCC1)c1cccc(S(=O)(=O)N2CCCCC2)c1`?
GLD-1 TGE inh: -1.4; Bcl-xL primary: -0.1; MCL1 BIM primary: -3.7

How did COc1ccc(CN2C(=NC(=O)C3CC3)SC3CS(=O)(=O)CC32)cc1 (stereo not drawn) do in these assays?
GLD-1 TGE inh: -2.0; Bcl-xL primary: 4.5; MCL1 BIM primary: 3.2

How did Cn1c(=O)c(C(=O)COC(=O)c2cc(-c3ccco3)nc3ccccc23)c(N)n(Cc2ccccc2)c1=O do in these assays?
Mcl1 Noxa PPI: 96.2*; GLD-1 TGE inh: -4.5; Bcl-xL primary: 12.3; Bim-Mcl-1: 2.0; MCL1 BIM primary: 3.3; Mcl1 Bid PPI: -8.8

What do the screens show for `CCC(C)(C(=O)NC1CCCCC1)N(C)C(=O)c1ccccn1` (stereo not drawn)?
Mcl1 Noxa PPI: 4.9; GLD-1 TGE inh: 1.4; Bcl-xL primary: 51.6*; Bim-Mcl-1: -1.0; MCL1 BIM primary: 1.7; Mcl1 Bid PPI: -18.2

How did O=C(Cn1cnc2scc(-c3ccccc3)c2c1=O)NCc1ccco1 do in these assays?
Mcl1 Noxa PPI: 50.6*; GLD-1 TGE inh: 3.2; Bcl-xL primary: 7.1; Bim-Mcl-1: -3.0; MCL1 BIM primary: 7.8; Mcl1 Bid PPI: -59.3

How did C#CCOCCOCCOCCNc1nc(N2CCN(C(=O)[C@H](CCCCN)n3cc([C@@H](N)CO)nn3)CC2)nc(N2CCN(C(=O)[C@H](Cc3cc4ccccc4[nH]3)n3cc([C@@H](N)Cc4ccc(O)cc4)nn3)CC2)n1 do in these assays?
Mcl1 Noxa PPI: 35.5; GLD-1 TGE inh: -6.8; Bcl-xL primary: 5.9; Bim-Mcl-1: -3.0; MCL1 BIM primary: 10.2; Mcl1 Bid PPI: 42.8

How did CCCc1ccc(/C=C2\C(=O)c3ccccc3C(O)=C2C(=O)OCC)cc1 do in these assays?
Mcl1 Noxa PPI: 88.0*; GLD-1 TGE inh: 18.2; Bcl-xL primary: 15.1; Bim-Mcl-1: -5.0; MCL1 BIM primary: 27.5; Mcl1 Bid PPI: 40.2

What do the screens show for `O=C(CSc1nc(Cc2ccccc2)nc2ccccc12)Nc1ccc2c(c1)OCCO2`?
Mcl1 Noxa PPI: 0.3; GLD-1 TGE inh: 26.0; Bcl-xL primary: 4.0; Bim-Mcl-1: -2.0; MCL1 BIM primary: 4.8; Mcl1 Bid PPI: 58.5*

What do the screens show for `Cc1ccc(NC(=O)c2ccc(-n3cccn3)c([N+](=O)[O-])c2)cc1`?
Mcl1 Noxa PPI: 18.0; GLD-1 TGE inh: 7.3; Bcl-xL primary: -0.1; Bim-Mcl-1: 10.0; MCL1 BIM primary: -5.5; Mcl1 Bid PPI: -20.9

How did COc1cc(-c2ccc(Nc3ccccc3C(=O)O)c(OC)c2)ccc1Nc1ccccc1C(=O)O do in these assays?
Mcl1 Noxa PPI: 105.3*; Mcl1 Bid PPI: 97.5*

How did CCN1CCN(C(c2cccs2)C(C)NC(=O)c2cccc(OC)c2)CC1 (stereo not drawn) do in these assays?
GLD-1 TGE inh: -0.8; Bcl-xL primary: 1.9; MCL1 BIM primary: 6.2

How did Cc1cc(C(=O)CN2CCCC(C)C2)c(C)n1-c1ccc(F)cc1 (stereo not drawn) do in these assays?
Mcl1 Noxa PPI: -7.7; GLD-1 TGE inh: -0.7; Bcl-xL primary: 3.2; Bim-Mcl-1: -2.0; MCL1 BIM primary: -5.5; Mcl1 Bid PPI: -80.9

What do the screens show for `Cc1nc2ncnn2c(C)c1CCC(=O)Nc1ccc(S(=O)(=O)N2CCCCCC2)cc1`?
Mcl1 Noxa PPI: 20.9; GLD-1 TGE inh: 3.7; Bcl-xL primary: 7.8; Bim-Mcl-1: -5.0; MCL1 BIM primary: 0.4; Mcl1 Bid PPI: 52.2*

Results for O=C(NCc1ccco1)Nc1ccc2nsnc2c1 ?
Mcl1 Noxa PPI: 16.4; GLD-1 TGE inh: -0.3; Bcl-xL primary: 4.0; Bim-Mcl-1: 3.0; MCL1 BIM primary: -11.9; Mcl1 Bid PPI: -0.3

Compound activity deposited in PubChem BioAssay by several laboratories.
